This passage reports inhibition results from PubChem BioAssay AID720509 (The Scripps Research Institute Molecular Screening Center, 2013).

The whole screen tested about 370,000 compounds, of which about 760 (0.21%) were called active. Many of the other results were omitted from the sample, so actives are more common in it than they were. A number with no mark means an inactive call.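 Rule for the calls: active = inhibition above a per-campaign cutoff: mean of compounds within control limits plus 3 SD (cut at about 15% in these data); inactive = the rest.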

The assay deals with Fibrinogen beta chain (Homo sapiens) (UniProt P02675). Description: inhibitors of Tn6 peptide binding to fibrin DD(E), primary screen, biochemical, fluorescence polarization, human fibrin, Tn6 probe (AID 720509).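 Note: 0% = median of all compound wells on the plate and 100% = blocking peptide control.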 To be noted: Fibrin DD(E) TRITC-Tn6 fluorescence polarization displacement; at 8.3 µM; hits give high values. On the technique in general: In fluorescence polarisation assays a small probe gives low polarisation when free and higher when bound to something large.
Fibrinogen beta chain (Homo sapiens), sequence (P02675 whole entry, looked up): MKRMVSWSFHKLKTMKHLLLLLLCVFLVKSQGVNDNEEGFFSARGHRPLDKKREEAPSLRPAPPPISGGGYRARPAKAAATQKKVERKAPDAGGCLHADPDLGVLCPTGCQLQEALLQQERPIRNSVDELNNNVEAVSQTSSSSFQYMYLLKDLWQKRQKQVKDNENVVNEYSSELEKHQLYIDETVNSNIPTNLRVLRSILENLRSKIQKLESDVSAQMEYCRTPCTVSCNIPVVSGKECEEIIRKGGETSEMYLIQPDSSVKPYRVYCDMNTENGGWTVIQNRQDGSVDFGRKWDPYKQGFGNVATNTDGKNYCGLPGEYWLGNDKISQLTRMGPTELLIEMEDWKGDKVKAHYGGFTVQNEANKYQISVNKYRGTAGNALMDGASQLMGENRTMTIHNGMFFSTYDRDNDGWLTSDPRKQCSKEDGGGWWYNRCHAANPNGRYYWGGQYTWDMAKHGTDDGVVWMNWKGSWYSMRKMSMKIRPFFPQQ
With `CC(=O)C1(O)CCC2C3CCC4=C(Cl)C(=O)CCC4(C)C3CCC21C` (stereo not given), the inhibition – broadly, the drop in the measured response relative to a control, in per cent – is -1.79%.

Take `COC1=C[C@@H]2[C@@H]3Cc4ccc(OC)c(O)c4[C@]2(CCN3C)CC1=O`: the inhibition is 5.14%. Regarding `CC1CNCCN1c1ccc(Cl)cc1` (stereo not given), the inhibition was 0.71%. In the case of `COc1c(O)ccc2c1-c1c3c(cc4c1C(C2)N(C)CC4)OCO3` (stereo not given), the inhibition was 0.43%. In the case of `OC(Cn1c2ccccc2c2ccccc21)C[n+]1ccccc1` (stereo not given) it was -10%; in that of `Fc1cccc(F)c1CN1CCN(Cc2c(F)cccc2F)CC1`, -1.68%. As for `COc1ccc2c(c1O)-c1cccc3c1[C@@H](C2)N(C)CC3`, the inhibition was 15.8% (active). For the compound `COc1ccccc1-n1c(O)c(C=NC2CC2)c(=O)[nH]c1=O`, the inhibition is -5.91%. The value for `Cc1cc(N2CCNC[C@@H]2C)ccc1N1CC[C@H](O)C1` was 15.6% (active). For `CO[C@H]([C@H](C)/C=C/N(C)C=O)[C@@H](C)C(=O)CC[C@H](C)[C@H](O)[C@H](C)[C@H]1OC(=O)/C=C/C(C)=C/[C@H](O)[C@H](OC)C[C@@H]2C=CC[C@@H](C[C@H](OC)[C@@]3(CO3)[C@@H](OC)C[C@@H](OC)[C@@H]1C)O2`, the inhibition was 1.04%.
